Measured values published in PubChem BioAssay (Tox21).
“And” between values parts separate entries of the source, which are not always exact repeats. Identical values can stand only once. Records with an inconclusive call do not appear. Where a structure was tested more than once in an assay, its records may differ in their call. The source made the active and inactive calls. Unless noted, the call rests on the fitted dose curve; in most records, active means well fitted curve in the direction sought with a large enough effect in the repeat runs; inconclusive means weak or mixed curves; inactive means no such curve, though single readings can be large; an effect the other way counts as inactive or inconclusive.

Key:
[1] = biological target: Progesterone receptor (Homo sapiens) (UniProt P06401); experiment: qHTS assay to identify small molecule agonists of the progesterone receptor (PR) signaling pathway (AID 1346784; calls by dose curve; further: nearly all actives have a fitted effect of over 30% in size)
Summary of the method: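 The screen uses PR-UAS-bla HEK 293T cells in charcoal-stripped serum (2%). Compounds are applied for 16 hr at 37C after a 6 hr pre-incubation, and reporter activity is detected with a FRET beta-lactamase substrate after 2 hr at room temperature.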

[2] = qHTS assay to identify small molecule agonists of the progesterone receptor (PR) signaling pathway - cell viability counter screen (AID 1346799; calls by dose curve; further: nearly all actives have a fitted effect of over 45% in size)
Summary of the method: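 Viability was scored by ATP luminescence (CellTiter-Glo, 30 min, room temperature) in the same wells used for the reporter readout, after 16 hr compound exposure of PR-UAS-bla HEK293T cells.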

[3] = qHTS assay to identify small molecule antagonists of the TGF-beta/Smad signaling pathway - cell viability counter screen (AID 1346824); further: nearly all actives have a fitted effect of over 50% in size
Summary of the method: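 Cytotoxicity counter-screen run in the same wells as the beta-lactamase Smad reporter read: CellTiter-Glo luminescence after 30 min at room temperature. HEK 293T SBE-bla cells had 5 hr compound exposure at 37 C with TGF-beta1 (0.25 ng/mL stock).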

[4] = qHTS assay to identify small molecule agonists of the TGF-beta/Smad signaling pathway - cell viability counter screen (AID 1346829); further: top concentration of the series differs between compounds; nearly all actives have a fitted effect of over 45% in size
Summary of the method: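 Luminescence from CellTiter-Glo, read after a 30 min room-temperature incubation, gives cell viability of SBE-bla HEK 293T cells treated 5 hr with compounds at 37 C.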

[5] = qHTS assay to identify small molecule agonists of the TGF-beta/Smad signaling pathway (AID 1346859; active means well fitted activation curve with a large enough effect in the signal ratio in the repeat runs, not every such curve was filed as active; the % refers to the signal ratio; further: series mostly up to about 77 µM)
Summary of the method: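 Dual-wavelength fluorescence (460/530 nm emission) quantified beta-lactamase expression under the Smad binding element in HEK 293T cells following 5 hr compound treatment at 37 C.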

[6] = Human pregnane X receptor (PXR) small molecule agonists, qHTS cell viability counter screen (AID 1346977); further: nearly all actives have a fitted effect of over 50% in size; further: potency means the concentration at half of the fitted maximal effect
Summary of the method: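 HepG2 cells stably carrying the PXR-Luc reporter are cultured with 5% charcoal-stripped FBS and treated with compounds for 24hr. CellTiter-Fluor is added at 23hr and fluorescence is read after 1hr.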

[7] = Caspase-3/7 induction in HepG2 cells by small molecules, qHTS assay (AID 1346978); further: nearly all actives have a fitted effect of over 15% in size
Summary of the method: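 Caspase-3/7 induction was measured by Caspase-Glo 3/7 luminescence (30 min, room temperature) after a 17 hr compound exposure of wild-type HepG2 cells seeded at 2,000 per well and pre-incubated 5 hr.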

[8] = Caspase-3/7 induction in CHO-K1 cells by small molecules, qHTS cell viability counter screen (AID 1346979); further: nearly all actives have a fitted effect of over 35% in size; further: potency means the concentration at half of the fitted maximal effect
Summary of the method: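 Seeding: 1,500 CHO-K1 cells/well. Rest: 5hr, 37C. Treatment: compounds in DMSO, 16hr. Read: CellTiter-Fluor, 1hr, fluorescence.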

[9] = Caspase-3/7 induction in CHO-K1 cells by small molecules, qHTS assay (AID 1346980); further: nearly all actives have a fitted effect of over 15% in size
Summary of the method: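 Luminescent Caspase-Glo 3/7 read (30min, room temperature) quantified apoptosis induction. Cells were wild-type CHO-K1, treated with compound for 17hr at 37 C and 5% CO2.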

[10] = Caspase-3/7 induction in HepG2 cells by small molecules, qHTS cell viability counter screen (AID 1346981); further: nearly all actives have a fitted effect of over 30% in size; further: potency means the concentration at half of the fitted maximal effect
Summary of the method: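 Steps: seed 2,000 HepG2 cells per well; incubate 5 hr at 37 C; pin-add compounds in DMSO; incubate 16 hr; add CellTiter-Fluor; after 1 hr at 37 C and 5% CO2, read fluorescence.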

[11] = biological target: Nuclear receptor subfamily 1 group I member 2 (Homo sapiens) (UniProt O75469); experiment: Human pregnane X receptor (PXR) small molecule agonists, qHTS assay (AID 1346982); further: nearly all actives have a fitted effect of over 35% in size; further: potency means the concentration at half of the fitted maximal effect
Summary of the method: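 Agonist mode qHTS: PXR-Luc HepG2 cells plated 5 hr before DMSO-dissolved compounds were pinned in, cultured 24 hr at 37 C, 5% CO2; ONE-Glo luminescence readout.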

[12] = biological target: Cytochrome P450 2D6 (Homo sapiens) (UniProt P10635); experiment: Cytochrome P450 Family 2 Subfamily D Member 6 (CYP2D6) small molecule antagonists: luciferase reporter qHTS assay (AID 1671196); further: nearly all actives have a fitted effect of over 50% in size; further: potency means the concentration at half of the fitted maximal effect
Summary of the method: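 P450-Glo format: CYP2D6 converts a proluciferin substrate to luciferin in an NADPH-driven reaction lasting 1 h at room temperature. Light output, proportional to CYP2D6 activity, reflects interference by test chemicals.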

[13] = qHTS assay to identify small molecule antagonists of the progesterone receptor (PR) signaling pathway - cell viability counter screen (AID 1346798); further: series mostly up to about 92 µM; nearly all actives have a fitted effect of over 50% in size
Summary of the method: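 Viability was determined by ATP-based luminescence (CellTiter-Glo) in PR-UAS-bla HEK293T cells cultured in 2% charcoal-stripped serum and incubated 16 hr with compounds under R5020 stimulation.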

[14] = biological target: Thyrotropin-releasing hormone receptor (Homo sapiens) (UniProt P34981); experiment: qHTS assay to identify small molecule antagonists of the thyrotropin-releasing hormone receptor (TRHR) signaling pathway (AID 1346877; active means well fitted inhibition curve with a large enough effect in the repeat runs, not every such curve was filed as active; further: series mostly up to about 51 µM)
Summary of the method: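 Cells (TRHR-HEK293) are plated and kept 18 h at 37 °C/5% CO2. A calcium-sensitive dye is added for 2 h, compound follows for 5 min at room temperature, and TRH is then given at 1 nM final.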

[15] = biological target: Thyrotropin-releasing hormone receptor (Homo sapiens) (UniProt P34981); experiment: qHTS assay to identify small molecule agonists of the thyrotropin-releasing hormone receptor (TRHR) signaling pathway (AID 1346891; calls by dose curve; further: potency means the concentration at half of the fitted maximal effect;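 on activation: HEK293 cells expressing TRHR with calcium dye readout; series mostly up to about 58 µM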)
Summary of the method: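 Kinetic fluorescence (3 min, 1 s intervals) reported intracellular calcium after compound transfer onto TRHR-Hek293 cells pre-loaded with dye for 2 h at 37 °C.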

[16] = biological target: Nuclear receptor subfamily 1 group I member 2 (Homo sapiens) (UniProt O75469); experiment: CYP3A4 induction through human pregnane X receptor (PXR) by small molecules, qHTS assay (AID 1346984); further: nearly all actives have a fitted effect of over 40% in size
Summary of the method: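 Steps: seed DPX-2 cells, 5 hr at 37C; pin-transfer compounds; 24 hr at 37C; add Luciferin-IPA (3uM final), 3 hr at 37C; add One-Glo, 30 min RT; read luminescence.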

[17] = biological target: Nuclear receptor subfamily 1 group I member 2 (Homo sapiens) (UniProt O75469); experiment: Human pregnane X receptor (PXR) activation by small molecules, qHTS assay (AID 1346985); further: nearly all actives have a fitted effect of over 40% in size
Summary of the method: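 DPX-2 cells (HepG2 co-transfected with a PXR response element and a CYP3A4-promoter luciferase construct) were seeded at 2,000 per well, rested 5 hr at 37C, then exposed to DMSO-dissolved compounds for 24 hr. Activation was read as luciferase luminescence.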

[18] = biological target: Progesterone receptor (Homo sapiens) (UniProt P06401); experiment: qHTS assay to identify small molecule antagonists of the progesterone receptor (PR) signaling pathway (AID 1346795; active means well fitted inhibition curve with a large enough effect in the signal ratio in the repeat runs, not every such curve was filed as active; the % refers to the signal ratio; further: potency means the concentration at half of the fitted maximal effect)
Summary of the method: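 After 6 hr plating at 37C in 2% stripped-serum medium, PR-UAS-bla HEK293T cells got compounds, then 1 nM R5020. Sixteen hours later, LiveBLAzer substrate was applied for 2 hr at room temperature and fluorescence was recorded.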

Measured: Potency

Sequence of Cytochrome P450 2D6 (Homo sapiens) (P10635 whole entry, looked up): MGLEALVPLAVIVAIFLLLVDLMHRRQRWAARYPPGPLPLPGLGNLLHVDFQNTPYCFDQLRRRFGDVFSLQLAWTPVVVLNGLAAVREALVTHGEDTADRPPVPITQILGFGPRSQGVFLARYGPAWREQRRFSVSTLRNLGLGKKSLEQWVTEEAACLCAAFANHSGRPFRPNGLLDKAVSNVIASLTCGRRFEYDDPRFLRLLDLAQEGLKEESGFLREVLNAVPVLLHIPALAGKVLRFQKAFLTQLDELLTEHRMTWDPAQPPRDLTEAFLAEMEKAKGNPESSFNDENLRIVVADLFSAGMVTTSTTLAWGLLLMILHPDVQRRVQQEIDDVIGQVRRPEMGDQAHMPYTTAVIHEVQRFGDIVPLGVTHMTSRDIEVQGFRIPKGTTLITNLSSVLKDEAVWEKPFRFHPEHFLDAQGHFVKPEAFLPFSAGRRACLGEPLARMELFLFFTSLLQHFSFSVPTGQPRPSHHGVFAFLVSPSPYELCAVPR
Sequence of Nuclear receptor subfamily 1 group I member 2 (Homo sapiens) (O75469 whole entry, looked up): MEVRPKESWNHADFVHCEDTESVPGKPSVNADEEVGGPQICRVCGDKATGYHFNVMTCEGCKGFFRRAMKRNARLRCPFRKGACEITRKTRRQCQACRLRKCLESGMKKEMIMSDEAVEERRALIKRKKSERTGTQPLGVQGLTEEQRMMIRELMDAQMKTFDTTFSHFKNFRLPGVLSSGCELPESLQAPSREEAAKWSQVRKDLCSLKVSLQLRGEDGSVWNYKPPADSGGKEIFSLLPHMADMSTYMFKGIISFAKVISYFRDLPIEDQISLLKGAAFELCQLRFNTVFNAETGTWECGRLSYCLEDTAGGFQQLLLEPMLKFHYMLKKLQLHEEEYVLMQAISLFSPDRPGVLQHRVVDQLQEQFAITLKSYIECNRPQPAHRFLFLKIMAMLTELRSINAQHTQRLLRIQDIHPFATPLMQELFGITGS
Sequence of Thyrotropin-releasing hormone receptor (Homo sapiens) (P34981 whole entry, looked up): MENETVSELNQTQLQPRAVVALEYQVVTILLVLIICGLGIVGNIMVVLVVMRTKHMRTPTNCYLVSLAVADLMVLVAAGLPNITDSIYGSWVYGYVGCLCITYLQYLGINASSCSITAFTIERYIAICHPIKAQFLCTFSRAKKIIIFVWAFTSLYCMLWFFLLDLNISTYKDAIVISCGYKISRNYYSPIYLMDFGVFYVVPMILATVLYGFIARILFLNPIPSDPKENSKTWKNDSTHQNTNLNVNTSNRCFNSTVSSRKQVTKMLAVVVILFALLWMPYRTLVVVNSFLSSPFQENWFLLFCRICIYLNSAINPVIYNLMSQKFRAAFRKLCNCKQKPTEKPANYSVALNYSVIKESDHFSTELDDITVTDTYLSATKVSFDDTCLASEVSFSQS
Sequence of Progesterone receptor (Homo sapiens) (P06401 whole entry, looked up): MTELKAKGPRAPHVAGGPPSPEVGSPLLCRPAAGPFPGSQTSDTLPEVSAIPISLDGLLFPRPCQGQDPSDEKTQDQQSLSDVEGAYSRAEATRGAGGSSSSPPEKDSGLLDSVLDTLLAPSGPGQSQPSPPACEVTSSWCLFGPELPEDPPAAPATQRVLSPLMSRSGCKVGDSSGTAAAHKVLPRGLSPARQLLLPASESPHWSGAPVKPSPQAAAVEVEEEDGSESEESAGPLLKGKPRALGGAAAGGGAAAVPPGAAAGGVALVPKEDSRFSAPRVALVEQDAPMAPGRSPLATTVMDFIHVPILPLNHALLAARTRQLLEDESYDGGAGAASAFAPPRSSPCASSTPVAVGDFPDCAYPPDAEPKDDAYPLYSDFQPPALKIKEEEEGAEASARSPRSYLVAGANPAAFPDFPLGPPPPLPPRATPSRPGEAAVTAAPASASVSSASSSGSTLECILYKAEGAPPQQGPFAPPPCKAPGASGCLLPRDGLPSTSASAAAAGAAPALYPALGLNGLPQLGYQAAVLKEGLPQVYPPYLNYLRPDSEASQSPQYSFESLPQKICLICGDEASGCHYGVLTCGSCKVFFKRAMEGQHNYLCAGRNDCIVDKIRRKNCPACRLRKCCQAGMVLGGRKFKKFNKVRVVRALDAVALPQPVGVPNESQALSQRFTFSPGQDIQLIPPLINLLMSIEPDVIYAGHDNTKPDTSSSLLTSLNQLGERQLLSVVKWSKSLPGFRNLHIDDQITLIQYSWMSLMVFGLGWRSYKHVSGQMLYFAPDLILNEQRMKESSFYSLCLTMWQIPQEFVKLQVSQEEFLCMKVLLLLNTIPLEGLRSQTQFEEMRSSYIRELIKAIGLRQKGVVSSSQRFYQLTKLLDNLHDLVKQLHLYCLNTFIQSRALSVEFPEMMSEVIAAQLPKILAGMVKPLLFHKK

c1ccc2cc3c(ccc4ccccc43)cc2c1
active: [11] 27.4 µM and 10.9 µM | [12] 35.7 µM
not listed: [13] | [14] | [15] | [16] | [17] | [18]
inactive: all other assays above

CC(C)CCOC(=O)c1ccc(N(C)C)cc1
not listed: [9] | [18]
inactive: all other assays above

Clc1ccc2c(c1)C(N1CCNCC1)=Nc1ccccc1O2
active: [6] 29.8 µM | [12] 3.99 µM and 3.09 µM
5.45 µM (active) and inactive: [18]
not listed: [1] | [16] | [17]
inactive: all other assays above

Oc1c(Cl)cc(Cl)cc1Sc1cc(Cl)cc(Cl)c1O
inactive: [3] | [4] | [5] | [7] | [12]
active: [8] 15.4 µM and 62.1 µM and 17.2 µM | [10] 15.4 µM
39.6 µM (active) and inactive: [15]
